KKLEB tox – counter-screen for CF NF-kB inhibitors: cytotoxicity; 360,000 tested, 0.36% active; KKLEB CF airway cells viability, ATPlite luminescence, overnight; stronger effect = lower value; cells stimulated with P. aeruginosa culture filtrate; activity change (cytotoxicity), % at 5 µM; AID 602141;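 active = corrected activity change at or below -50% at 5 µM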
Peg3 promoter – inhibitors of Peg3 promoter; HeLa PEG-Prom luciferase reporter, luminescence, overnight; inhibition, % at 20 µM; 360,000 tested, 1.7% active;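 active = inhibition of at least 50% at 20 µM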
Shn3 3UTR inh – inhibitors of Schnurri-3 3'UTR reporter in osteoblasts | Clone20 osteoblast Shn3 3'UTR firefly luciferase, 24 h | inhibition, % at 12.5 µM | 360,000 tested, 0.52% active | AID 588674;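 active = mean inhibition of at least 75% with every replicate also reaching 75%; inconclusive = mean inhibition at least 75% but some replicate below; inactive = mean inhibition below 75%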;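 also: 0% = median of neutral control wells and 100% = pilot-screen positive control compound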
CF NFkB inh – cystic fibrosis NF-kB activation inhibition; KKLEB NF-kB-GFP reporter, PAF-induced, GFP fluorescence overnight; inhibition, % at 5 µM; 360,000 tested, 0.86% active;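 active = at least 50% inhibition at 5 µM, scaled per plate between neutral and stimulator controls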;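 also: PAF is a Pseudomonas aeruginosa culture filtrate used as stimulus; plate controls were PAF-stimulated DMSO wells for no effect and unstimulated DMSO wells for full effect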
HIF-2a inh – inhibitors of HIF-2a; 786-0 RCC cells HIF-2a reporter, luciferase luminescence, overnight; AID 624352; inhibition, % at 18.8 µM; 360,000 tested, 0.72% active;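 active = inhibition of the luminescence signal of 40% or more relative to plate controls, in a single-dose primary screen at 18.75 µM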
Mdm2-MdmX confirm – Mdm2/MdmX (human) interaction inhibition, confirmed; shares compounds with HIF-2a inh; SaOS-2 split-luciferase Mdm2/MdmX complementation, luminescence; inhibition, % at 8 µM; 740 tested, 99% active; AID 504601;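 active = mean inhibition of the luminescence signal across two replicates at or above 26 percent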
Target sequence (O15151 whole entry, looked up): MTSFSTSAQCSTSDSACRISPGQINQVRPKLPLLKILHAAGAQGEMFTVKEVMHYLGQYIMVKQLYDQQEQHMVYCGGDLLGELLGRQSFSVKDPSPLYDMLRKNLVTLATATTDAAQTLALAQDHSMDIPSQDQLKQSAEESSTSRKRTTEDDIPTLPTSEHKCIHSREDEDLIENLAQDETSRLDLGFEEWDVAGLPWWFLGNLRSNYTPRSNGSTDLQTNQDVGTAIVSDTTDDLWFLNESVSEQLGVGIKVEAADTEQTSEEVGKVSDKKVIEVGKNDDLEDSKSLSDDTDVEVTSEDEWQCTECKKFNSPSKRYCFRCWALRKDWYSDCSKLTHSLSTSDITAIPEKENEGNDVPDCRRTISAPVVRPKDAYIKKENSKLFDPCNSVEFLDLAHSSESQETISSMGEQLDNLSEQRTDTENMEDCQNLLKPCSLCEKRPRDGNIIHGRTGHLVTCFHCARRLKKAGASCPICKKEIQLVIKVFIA
Target sequence (Q00987 whole entry, looked up): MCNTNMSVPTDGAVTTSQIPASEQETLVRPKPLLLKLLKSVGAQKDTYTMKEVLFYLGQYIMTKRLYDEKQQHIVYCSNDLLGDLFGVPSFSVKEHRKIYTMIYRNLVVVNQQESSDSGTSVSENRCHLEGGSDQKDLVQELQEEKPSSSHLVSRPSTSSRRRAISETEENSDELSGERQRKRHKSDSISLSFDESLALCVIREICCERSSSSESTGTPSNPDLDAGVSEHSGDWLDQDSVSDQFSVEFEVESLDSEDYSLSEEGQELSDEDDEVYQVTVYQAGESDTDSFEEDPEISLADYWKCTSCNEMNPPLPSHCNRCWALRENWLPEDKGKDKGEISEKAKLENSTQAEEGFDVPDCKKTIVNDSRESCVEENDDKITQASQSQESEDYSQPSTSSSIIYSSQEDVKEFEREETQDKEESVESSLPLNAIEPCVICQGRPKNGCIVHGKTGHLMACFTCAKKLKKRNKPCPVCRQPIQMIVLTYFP
HIF-2a conf – HIF-2a inhibition, single concentration confirmation; shares compounds with HIF-2a inh; 786-0 RCC cells, HIF-2a luciferase reporter luminescence, overnight; inhibition, % at 18.8 µM; 1,800 tested, 56% active; AID 651580;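 active = mean inhibition across four replicates of at least 40 percent at the single tested concentration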
HIF-1a cs – HIF-1a inhibition counter-screen for HIF-2a hits; MiaPaCa-2 HIF-1a luciferase reporter, desferoxamine, overnight; 1,800 tested, 72% active; inhibition, % at 18.8 µM; shares compounds with HIF-2a inh;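 active = mean inhibition of the reporter signal across four replicates at the single tested dose of 50% or more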
Active calls of the source: *; ? = inconclusive; · = not tested or not shown. In the library only some 2.6% were active in any assay of this set; here they are far more common.

SMILES	KKLEB tox	Peg3 promoter	Shn3 3UTR inh	CF NFkB inh	HIF-2a inh	HIF-2a conf	HIF-1a cs	others
O=[N+]([O-])c1cc(-c2ncccn2)c([N+](=O)[O-])s1	10	104*	5	16	91*	40*	52*
Cc1c(C(=O)Nc2nonc2-c2ccc(F)cc2)oc2ccc(F)cc12	-17	39	9	17	-7	·	·	Mdm2-MdmX confirm=90*
CCc1nc(SCC(=O)N2c3ccccc3CC2C)c2c(C)c(C)sc2n1 (stereo unspecified)	7	6	25	-9	15	·	·	Mdm2-MdmX confirm=101*
Cc1cc(C)c2nc(C)cc(N/N=C/c3ccc(O)cc3)c2c1	-81*	108*	71	8	93*	·	·	Mdm2-MdmX confirm=103*
C=C1C(=O)C=C[C@]2(C)C[C@@H]3OC(=O)[C@](C)(O)[C@H]3C[C@@H]12	24	91*	45	5	40*	11	98*
COc1cc(OC)c(C(=O)/C=C/c2ccc(OCc3ccccc3)c(OC)c2)c(OC)c1	15	48	6	-1	46*	32	39
COc1ccc(-n2ncc3c2CC(C)(C)CC3NC(=O)c2cnc(C)cn2)cc1 (stereo unspecified)	0	8	4	14	-2	·	·
Cc1ccc(C(=O)NC(=C(Cl)Cl)S(=O)(=O)c2ccccc2)cc1	-9	79*	24	-9	89*	-17	25
Cc1scc(C(=O)N/N=C/c2ccc([N+](=O)[O-])o2)c1C	6	9	38	-12	61*	62*	84*
COc1cccc(CN2CCNC(=O)C2CC(=O)N(Cc2cnn(C)c2)C(C)C)c1 (stereo unspecified)	4	-4	4	-4	10	·	·
O=C(NCCCN1CCOCC1)c1ccc(/C=C2\Oc3ccccc3N(Cc3ccccc3F)C2=O)cc1	0	11	-18	20	2	·	·
COc1cc(/C=C2/CCC/C(=C\c3cc(O)c(OC)c(Cl)c3)C2=O)cc(Cl)c1O	2	3	45	-54	91*	·	·	Mdm2-MdmX confirm=103*
COCc1cc(C)nc(SCC(=O)Nc2cccc(C)c2C)c1C#N	14	5	22	-9	8	·	·
COC(=O)CCS(=O)(=O)c1nc(-c2ccccc2)cc(C(F)(F)F)n1	-60*	107*	76	87*	88*	99*	107*	Mdm2-MdmX confirm=103*
Cc1ccc(C(=O)N/N=C\c2ccc([N+](=O)[O-])s2)cn1	-7	27	-1	8	63*	56*	56*
CCNc1nc(NC(C)C)nc(Oc2ccc(/C=N/O)cc2)n1	-9	14	20	14	22	·	·
NS(=O)(=O)c1ccc(CNC(=O)/C=C/c2cccc(Cl)c2)cc1	-2	10	-1	-8	15	·	·
O=C(CSc1nc2c(cnn2-c2ccccc2)c(=O)[nH]1)NC1CCS(=O)(=O)C1 (stereo unspecified)	17	5	11	-6	-1	·	·
CNc1ccc(C(=O)OCC(=O)NC(=O)NC2CCCC2)cc1[N+](=O)[O-]	10	-1	4	-6	1	·	·
CCn1c(COc2cccc3ccccc23)nnc1SCC(=O)OC1CCCCC1	-6	10	-2	17	58*	14	-10
COc1cc(OC)nc(-n2ncc(Br)c(Br)c2=O)n1	-94*	104*	97*	91*	92*	100*	106*
CC(=O)Nc1ccc(OCc2cccc3ccccc23)cc1	2	17	10	-17	88*	97*	90*
CCOC(=O)C1CCN(Cc2cc(=O)oc3c(C)c(C)ccc23)CC1	-4	20	18	10	57*	78*	25
COCC(=O)N1CCC(Oc2ccc(C(=O)NC3Cc4ccccc4C3)cc2)CC1	9	22	13	7	44*	43*	49
COCCN1CCn2c(nc3cc([N+](=O)[O-])ccc32)C1	-2	1	9	-13	69*	-32	2
SMILES	KKLEB tox	Peg3 promoter	Shn3 3UTR inh	CF NFkB inh	HIF-2a inh	HIF-2a conf	HIF-1a cs	others
O=C(Nc1cccnc1Oc1ccc(Cl)cc1)c1cccc2ccccc12	0	33	8	-17	11	·	·
CC(C)c1nnc(NC(=O)CCc2ccccc2)s1	-2	-131	-6	1	-103	·	·
O=C(NCc1ccccc1)C(=O)Nc1cccc(C(=O)O)c1	0	31	30	-6	58*	71*	-38
CCOC(=O)CCS(=O)(=O)c1nc(-c2ccccc2)cc(C(F)(F)F)n1	-77*	114*	98*	86*	94*	·	·	Mdm2-MdmX confirm=103*
COc1ccc(C(C)(C)C)cc1NC(=O)COC(=O)C1=NNC(=O)CC1	-10	-5	-38	2	10	·	·
Cc1ccc(C(=O)NC(C#N)=C(Cl)Cl)cc1	·	·	·	·	·	·	·	Mdm2-MdmX confirm=103*
O=S1(=O)C=C(Sc2nc3cc(Cl)ccc3o2)c2ccccc21	-100*	102*	100*	88*	-4	·	·	Mdm2-MdmX confirm=103*
COc1cc(C2C3=C(COC3=O)Oc3cc4c(cc32)OCO4)ccc1OC(C)=O (stereo unspecified)	10	0	1	17	13	·	·
O=[N+]([O-])c1c(NCCCO)cc(Sc2ccc(Cl)cc2)c2nonc12	24	98*	94*	-4	96*	52*	106*
O=[N+]([O-])c1ccc(-c2ccc(/C=N/Nc3nc(N4CCCC4)nc(N4CCCC4)n3)o2)cc1	-62*	31	33	-9	11	·	·	Mdm2-MdmX confirm=91*
CC1=C(C(=O)N2CCOCC2)CC(CC(=O)NC2CCCCC2)C(=O)N1Cc1ccc(F)cc1 (stereo unspecified)	9	-3	-8	-10	3	·	·
CCOC(=O)/C(C#N)=C\c1cccnc1	5	21	-12	10	19	·	·
COc1cc(CNC(=O)Nc2nc(C(N)c3ccccc3)cs2)cc(OC)c1OC (stereo unspecified)	0	-1	-13	10	7	·	·
CCNc1nc(C)c2cc(Br)c(=O)n(CC)c2n1	-44	44	47	33	55*	39	46
Cc1ccc(CCNC(=O)c2cc(-c3ccncc3)nc3ccc(S(=O)(=O)N4CCOCC4)cc23)cc1	9	4	8	10	10	·	·
CCc1nc2c(OCC(=O)c3ccc(F)cc3)cccn2c1N(C)C(=O)c1ccccc1F	20	-13	8	-27	-16	·	·
Cc1ccc(C(=O)C2C(=O)C3CCC2C3)cc1 (stereo unspecified)	13	38	-14	-22	46*	2	10
C=C1C(=O)O[C@@H]2C[C@@H](C)[C@@H]3C=CC(=O)[C@@]3(C)[C@@H](OC(C)=O)[C@H]12	·	·	·	·	·	·	·	Mdm2-MdmX confirm=102*

From PubChem BioAssay
